{"source": "PubChem BioAssay (NCI)", "note": "This is part of a sample that, as a whole, favours compounds with a hit. Of some 83,000 tested, about 20% had one in any assay.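 Compound tested at a single concentration for 48 hours in 96-well plates; a percent growth value below 10 was scored as active.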 Active and inactive are the calls of the source."}
{"tested_on": "MDA-MB-468 breast", "test": "NCI-60 one-dose screen, 48 h (100 = growth as untreated, 0 = no growth, -100 = all killed)", "conditions": "10 µM unless noted"}
{"smiles": "O=S(=O)(Nc1cc(Sc2cccc3cccnc23)c(O)c2ccccc12)c1ccc(F)cc1", "growth": "-46.6% (active)"}
{"smiles": "CCOC(=O)/C(C#N)=C\\Nc1ccc2ncnc(Nc3ccc(Cl)cc3Cl)c2c1", "growth": "56.4% (inactive)"}
{"smiles": "Cc1ccc(-n2nc3n(/c2=N\\C(=O)NS(=O)(=O)c2ccc(C)cc2)CCN3C2=NCCN2)cc1", "growth": "114% (inactive)"}
{"smiles": "CCC(=O)Oc1ccc2c(c1)CC[C@@H]1[C@@H]2CC[C@]2(C)C[C@H](OC(=O)CC)C[C@@H]12", "growth": "47.9% (inactive)"}
{"smiles": "CCOC(=O)/C=C/c1ccc([N+](=O)[O-])o1", "growth": "53.6% (inactive)"}
{"smiles": "Cc1ccc2nc3c(nc2c1)-c1cccc2cccc-3c12", "growth": "48.1% (inactive)"}
{"smiles": "CC(=O)OC[C@]12CC[C@@H]([C@@H](C)C(N)=O)[C@@H]1[C@H]1CC[C@@H]3[C@@]4(C)CC[C@H](OC(C)=O)C(C)(C)[C@@H]4CC[C@@]3(C)[C@]1(C)CC2", "growth": "-40.4% [100 µM] (active)"}
{"smiles": "CC#Cc1nc(Nc2cc(C)[nH]n2)c2ccccc2n1", "growth": "1.44% [100 µM] (active)"}
{"smiles": "CCCCCCCCN(CCCCCCCC)C(=N)c1ccnc2ccccc12", "growth": "-75.5% (active)"}
{"smiles": "CCCCc1n(Cc2ccc3ccccc3n2)cc[n+]1Cc1ccc2ccccc2c1", "growth": "-31.4% (active)"}
{"smiles": "Cn1c([N+](=O)[O-])cnc1/C=C1\\Oc2ccccc2C1=O", "growth": "28.3% (inactive)"}
{"smiles": "Nc1nc2c(nnn2C2CC(O)C(CO)O2)c(=O)[nH]1", "note": "(stereo not given)", "growth": "22.8% (inactive)"}
{"smiles": "COc1ccc2c(c1)OC13Oc4cc(OC)ccc4C=C1CCCCC3=C2", "growth": "95.6% (inactive)"}
{"smiles": "Cc1cc(C)c(-c2c(C)cc(C)cc2CBr)c(CBr)c1", "growth": "45.1% (inactive)"}
{"smiles": "CCCCCCc1cc2cc(-c3nc4ccccc4[nH]3)c(=Nc3ccccc3C)oc2cc1O", "growth": "-5.99% (active)"}
{"smiles": "CC1=C(/C=C/C(C)=C/C=C/C(C)=C/CO)C(C)(C)CCC1", "growth": "103% (inactive)"}
{"smiles": "CCOC(=O)c1cnn(-c2nc(-c3ccc(F)cc3)c(C#N)c(N3CCOCC3)n2)c1N", "growth": "92.6% (inactive)"}
{"smiles": "COc1ccc(C2=NN(C(C)=O)C(c3cn(Cc4ccc(Cl)cc4)c4ccccc34)C2)cc1", "note": "(stereo not given)", "growth": "69.2% (inactive)"}
{"smiles": "CC/C(=C(/c1ccc(Cl)cc1)c1ccc(OCCCN(C)C)cc1)c1ccc(OC)cc1", "growth": "51.7% (inactive)"}
{"smiles": "C/C(=C\\c1csc(C)n1)[C@@H]1C[C@@H]2O[C@]2(C)CCC[C@H](C)[C@H](O)[C@@H](C)C(=O)C(C)(C)[C@@H](O)CC(=O)N1", "growth": "22.4% (inactive)"}
{"smiles": "COc1ccc(-n2nc3c(c2-c2ccc(OC)c(OC)c2)-c2oncc2CC3)cc1", "growth": "90.1% (inactive)"}
{"smiles": "C=C(C)[C@@H]1CC[C@]2(C)[C@H](C(=O)C=C3[C@@H]4C[C@](C)(C(=O)N5CCN(C)CC5)CC[C@]4(C)CC[C@]32C)[C@@]1(C)CCC#N", "growth": "-76.5% [100 µM] (active)"}
{"smiles": "COc1ccc(CCN2CCC(CN(C)Cc3cnn(-c4ccccc4)c3)CC2)cc1", "growth": "19% (inactive)"}
{"smiles": "CS(=O)c1nccc(-c2c(-c3ccc(F)c(OCCc4ccc(F)cc4)c3)nc3sccn23)n1", "note": "(stereo not given)", "growth": "-64.3% (active)"}
{"smiles": "COc1cc(/C=N/n2cnc3oc(-c4ccccc4)cc3c2=N)cc(CN2CCN(C)CC2)c1O", "growth": "91.9% (inactive)"}
